Results from PubChem BioAssay.
Values joined by “and” are separate entries in the source; they are usually repeats but may differ in a detail not shown here. Equal entries are not always repeated. For some assays here: Results with a measured potency or affinity are listed apart. Active and inactive are the calls of the source. Unless noted, no stated cut-off is given here; in the data, active means nuclear beta-catenin stimulation mostly above about 4.2% (no sharp cut-off); inactive means mostly below about 10%.

Columns and labels:
[1] = Wnt pathway potentiators raising nuclear beta-catenin – imaging, WNT3A-conditioned medium, mouse C2C12, NPC library, primary screen (AID 1117326); settings: stronger effect = higher value
[2] = stimulators of insulin release from INS-1E, primary screen, cell-based, 5 mM glucose, NPC library (AID 1117329;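 active means compound raises insulin release from rat beta cells at 5 mM glucose, no numeric limit stated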); settings: rat INS-1E insulin secretion, at 10 µM, stronger effect = higher value
[3] = growth inhibition of GSK3B-pretreated HCT116 cells – cell-based, CellTiter-Glo, 0.2 to 20 µM (AID 1117336;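 active means compounds lowering colon cancer cell viability after pretreatment blocking the GSK3B kinase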); settings: HCT116 viability after GSK3B inhibitor, at 20 µM, stronger effect = higher value
[4] = inhibition of endothelial tube formation, primary screen, imaging, VEGF stimulated, CD31 staining, tube area, NPC library (AID 1117340;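 active means compound that reduces growth-factor-driven endothelial tube area in a mixed cell culture, no cutoff stated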); settings: VEGF-stimulated ADSC/ECFC co-culture, at 10 µM, stronger effect = higher value
[5] = GLP1 release stimulators, primary, NCI-H716, NPC library (AID 1117341;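 active means compound raises GLP1 secretion from the human gut endocrine cells, with no numeric limit stated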); settings: NCI-H716 cells, at 10 µM, stronger effect = higher value
[6] = HCT116 colon cancer cell growth inhibition, primary screen, CellTiter-Glo luminescence, NPC library (AID 1117342;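 active means compounds that lower survival of HCT116 colon cancer cells in the luminescence readout, no numeric limit stated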); settings: at 20 µM (top of the series)
[7] = reduced SW480 viability measured with CellTiter-Glo, NPC library, primary (AID 1117343;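 active means compounds that lower viability of the colon cancer cells in the luminescence readout, with no numeric limit stated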); settings: CellTiter-Glo luminescence; at 20 µM (top of the series)
[8] = NPC library primary testing for decreased DLD-1 cell viability via CellTiter-Glo (AID 1117346;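 active means compounds that lower survival of DLD-1 colon cancer cells in the luminescence readout, no cutoff given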); settings: DLD-1 viability, CellTiter-Glo luminescence; at 20 µM (top of the series)
[9] = blockers of polyQ-driven CASP3 activation – cell-based (AID 1583); settings: polyglutamine-induced caspase-3 activation, cell assay; stronger effect = higher value;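 tested at 10 µM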
[10] = yeast 75Q aggregation reduction – 75Q-TubU reporter (AID 1593); settings: Yeast 75Q polyglutamine aggregation reporter
[11] = restoration of touch response, mutant HTT neurons – whole organism, C. elegans mechanosensory neurons, N-terminal huntingtin (AID 1599); settings: C. elegans polyQ-huntingtin mechanosensory neurons, stronger effect = higher value
[12] = blockers of cytochrome c efflux from mitochondria – biochemical, purified mitochondria (AID 1603); settings: stronger effect = lower value;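 further: mouse liver mitochondria challenged with calcium chloride; signal normalized to the plate average as 100%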
[13] = polyglutamine aggregate formation blockers (AID 1604); settings: polyglutamine-induced protein aggregation inhibition assay; stronger effect = higher value; tested at 2.5 µM
[14] = glutamate transport activators, MN-1 cells, MN-1 cell line (AID 1612); settings: MN-1 motor neuron cells, stronger effect = higher value;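 further: tested at 1 µM final; 0% = mean of DMSO vehicle wells on each plate; positive means more glutamate uptake than control and negative means less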
[15] = GFP-Q80 aggregate reduction, neuronal-like cells, cell-based, NGF-treated PC12, GFPQ80 (AID 1614); settings: PC12 NGF-treated GFP-polyQ80 inclusion reduction;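 further: lower means fewer inclusions and 0 means no inclusions at all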
[16] = 75Q-TubH aggregate inhibition, S. cerevisiae, yeast (AID 1616); settings: S. cerevisiae 75Q-TubH polyglutamine aggregation suppression; stronger effect = higher value
[17] = compounds altering circadian rhythm period length – cell-based, LOPAC library, luminescence reporter (AID 2774; call rule not given here;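 further: values are relative to mean of DMSO wells on each plate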); settings: circadian reporter cells, at 7 µM, actives lie on both sides
[18] = compounds altering viability of human ES cells (AID 493140; call rule not given here;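 further: cells exposed to compounds for four days before counting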); settings: human embryonic stem cell survival screen; stronger effect = higher value
[19] = P. berghei load reduction in hepatocytes – cell-based, HepG2, luciferase luminescence, HepG2 viability, primary screen (AID 624349; in the data active means parasite load remaining mostly below about 12%, no sharp cut-off; inactive means mostly above about 10%;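 further: 100% = mean of DMSO negative control wells on the same plate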); settings: P. berghei liver stage in HepG2, luciferase luminescence, concentration not given here; parasite load remaining: stronger effect = lower value; viability: measured here: HepG2 viability without parasites
[20] = system: Hepatitis C virus NS3 helicase; assay: blockers of NS3h binding to ssDNA – biochemical, fluorescence polarization, LOPAC1280 library, primary screen (AID 687035; in the data active means inhibition above about 37%); settings: Purified HCV NS3 helicase, Cy5-dT15 ssDNA binding fluorescence polarization; stronger effect = higher value; concentration not given here
[21] = compounds altering Cy5-DNA-NS3h complex signal – biochemical, LOPAC1280, artefact control for HCV NS3 helicase inhibitor project (AID 687037; call rule not given here); settings: Cy5-DNA-NS3h complex fluorescence interference counterscreen
[22] = molecular target: 6-phosphogluconate dehydrogenase, decarboxylating (Homo sapiens) (UniProt P52209); assay: inhibition of human phosphogluconate dehydrogenase – biochemical, recombinant enzyme, NADPH absorbance, primary screen (AID 1159550;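 active means at least 20% inhibition of 6-phosphogluconate dehydrogenase activity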); settings: recombinant 6PGD, NADPH absorbance 341 nm; at 10 µM; stronger effect = higher value
[23] = EMT-state selective cytotoxicity in co-culture – imaging, PC-3E GFP, TEM4-18 mCherry, primary screen (AID 1345086;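 active means compounds killing one labelled cell type while sparing the other, by normalised counts and ratio limits, not self-fluorescent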;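 further: cells exposed to compound for 72 h before imaging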;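 on red/green cell ratio (normalised): normalised mesenchymal count divided by normalised epithelial count so high means epithelial killing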); settings: PC-3E GFP / TEM4-18 mCherry co-culture, imaging cell counts, at 1 µM
[24] = system: Aerobactin synthetase IucA (Klebsiella pneumoniae); assay: inhibition of K. pneumoniae IucA enzyme – biochemical, Tocris library, absorbance (AID 1345561; call rule not given here;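 further: 100% = enzyme without compound and 0% = no enzyme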); settings: purified IucA enzyme assay, absorbance (OD) read-out; stronger effect = lower value;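 tested at 8 µM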
[25] = system: Aerobactin synthetase IucA (Klebsiella pneumoniae hvKP1); assay: IucA enzyme inhibition, primary screen, biochemical, Spectrum library (AID 1346200; call rule not given here;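 further: 100% = wells without compound and 0% = wells lacking enzyme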); settings: malachite green pyrophosphate, A620, at 8 µM, stronger effect = lower value
[26] = blockers of cellular phospholipid synthesis – cell-based, LOPAC library, screen 4, primary screen (AID 1347384; call rule not given here); settings: animal cells, phospholipid biosynthesis inhibition screen; at 10 µM
[27] = MELAS cybrid and Rieske KO viability enhancers – cell-based, MELAS cybrids, Rieske KO mouse fibroblasts, CellTiter-Glo, primary screen (AID 1508586;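 active means mean z-score across replicates of 1.96 or higher in either the MELAS or the Rieske mutant cell line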;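 further: z relative to plate mean and SD of compound and empty wells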); settings: low glucose
[28] = molecular target: NAD(+) hydrolase SARM1 (Homo sapiens) (UniProt Q6SZW1); assay: blocking NAD cleavage by SARM1 SAM-TIR – cell lysate, NAD-Glo luminescence (AID 1508614;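 active means compound whose remaining NAD level is above about 45 nM, limit read from the data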); settings: SAM-TIR HEK293T lysate NADase, at 1 µM, stronger effect = higher value
[29] = molecular target: Mitogen-activated protein kinase 7 (Homo sapiens) (UniProt Q13164); assay: Gal4-ERK5 driven luciferase induction – cell-based, HTS, primary screen (AID 1508626;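 active means luciferase signal above three times the same-plate solvent-only control wells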;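 further: luciferase driven by Gal4-ERK5 fusion binding five Gal4 sites before minimal TATA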); settings: HeLa Gal4-ERK5 transactivation, 18 h, at 5 µM, stronger effect = higher value
[30] = galactose survival enhancers in mitochondrial complex I cybrids – cell-based, galactose medium, ATP luminescence, primary screen (AID 1645843;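 active means z-score of at least 1.8 in each of two replicates, scored against plate mean and spread of sample wells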;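 further: positive z means more ATP and so rescue of galactose-driven cybrid death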); settings: complex I mutant cybrid cells, 72 h, stronger effect = higher value

Mitogen-activated protein kinase 7 (Homo sapiens), sequence (Q13164 whole entry, looked up, the tested form may be a part): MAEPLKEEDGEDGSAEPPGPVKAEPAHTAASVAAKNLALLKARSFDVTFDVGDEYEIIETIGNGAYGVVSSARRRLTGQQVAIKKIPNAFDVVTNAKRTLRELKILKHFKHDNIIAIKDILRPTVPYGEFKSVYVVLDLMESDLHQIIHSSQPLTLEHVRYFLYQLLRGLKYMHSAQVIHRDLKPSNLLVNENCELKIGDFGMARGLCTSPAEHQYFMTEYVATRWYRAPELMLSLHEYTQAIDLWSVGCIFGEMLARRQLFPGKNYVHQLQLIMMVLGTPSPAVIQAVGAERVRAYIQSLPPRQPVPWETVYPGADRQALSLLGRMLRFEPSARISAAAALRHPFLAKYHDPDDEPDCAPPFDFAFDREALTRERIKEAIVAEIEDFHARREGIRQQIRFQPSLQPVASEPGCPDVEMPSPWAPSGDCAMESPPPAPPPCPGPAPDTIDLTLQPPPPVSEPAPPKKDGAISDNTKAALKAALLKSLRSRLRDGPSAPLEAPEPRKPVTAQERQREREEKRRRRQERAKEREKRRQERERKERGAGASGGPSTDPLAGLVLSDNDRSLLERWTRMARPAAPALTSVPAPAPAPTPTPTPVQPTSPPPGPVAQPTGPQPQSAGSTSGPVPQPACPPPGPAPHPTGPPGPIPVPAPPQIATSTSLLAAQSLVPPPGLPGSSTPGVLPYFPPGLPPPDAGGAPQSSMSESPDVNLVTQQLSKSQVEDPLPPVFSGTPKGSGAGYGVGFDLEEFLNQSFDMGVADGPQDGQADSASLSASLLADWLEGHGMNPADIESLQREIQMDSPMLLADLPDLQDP
NAD(+) hydrolase SARM1 (Homo sapiens), sequence (Q6SZW1 whole entry, looked up, the tested form may be a part): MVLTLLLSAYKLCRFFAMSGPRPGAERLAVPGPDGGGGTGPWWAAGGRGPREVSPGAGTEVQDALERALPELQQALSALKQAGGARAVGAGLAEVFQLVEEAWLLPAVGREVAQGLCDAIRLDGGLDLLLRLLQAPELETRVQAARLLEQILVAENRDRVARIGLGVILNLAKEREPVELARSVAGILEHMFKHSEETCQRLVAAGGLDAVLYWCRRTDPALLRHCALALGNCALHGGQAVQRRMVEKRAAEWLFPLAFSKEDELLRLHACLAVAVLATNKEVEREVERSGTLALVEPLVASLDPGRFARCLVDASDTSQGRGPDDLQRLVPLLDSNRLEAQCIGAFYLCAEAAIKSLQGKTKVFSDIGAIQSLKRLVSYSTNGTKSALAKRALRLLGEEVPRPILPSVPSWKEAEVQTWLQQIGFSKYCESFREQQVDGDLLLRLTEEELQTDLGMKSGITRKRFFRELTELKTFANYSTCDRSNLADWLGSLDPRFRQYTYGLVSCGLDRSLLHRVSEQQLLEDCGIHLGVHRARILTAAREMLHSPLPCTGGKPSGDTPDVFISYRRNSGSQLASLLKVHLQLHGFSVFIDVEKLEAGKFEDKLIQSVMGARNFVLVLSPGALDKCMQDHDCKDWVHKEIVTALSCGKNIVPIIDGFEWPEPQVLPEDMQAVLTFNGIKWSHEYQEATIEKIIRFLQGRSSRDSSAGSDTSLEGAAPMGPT
6-phosphogluconate dehydrogenase, decarboxylating (Homo sapiens), sequence (P52209 whole entry, looked up): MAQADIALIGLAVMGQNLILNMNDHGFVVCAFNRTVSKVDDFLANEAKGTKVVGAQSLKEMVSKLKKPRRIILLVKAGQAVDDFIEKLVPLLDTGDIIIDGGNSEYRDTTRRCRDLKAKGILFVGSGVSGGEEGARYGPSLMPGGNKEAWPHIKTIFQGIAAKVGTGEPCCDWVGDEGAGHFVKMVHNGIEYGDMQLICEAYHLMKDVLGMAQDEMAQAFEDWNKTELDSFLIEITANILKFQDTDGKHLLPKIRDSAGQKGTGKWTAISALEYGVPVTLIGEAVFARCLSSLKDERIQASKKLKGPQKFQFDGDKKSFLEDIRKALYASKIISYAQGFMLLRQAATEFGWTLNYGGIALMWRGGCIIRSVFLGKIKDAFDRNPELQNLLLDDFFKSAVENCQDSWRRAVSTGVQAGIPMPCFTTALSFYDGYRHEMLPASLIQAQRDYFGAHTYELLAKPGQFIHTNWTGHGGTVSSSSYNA

NCCS[As](SCCN)c1ccc(Nc2nc(N)nc(N)n2)cc1
-0.4%: nuclear beta-catenin stimulation ([1]; stimulation, at 2 µM)
inactive: nuclear beta-catenin stimulation ([1]; at 10 µM) -1.4% | insulin secretion stimulation [2] 0.6% | viability decrease [3] -8.2% | tube area decrease [4] 21.9% | GLP1 secretion stimulation [5] -3.3% | inhibition of viability [6] 0.1% | viability decrease (inhibition) [7] -3.2% | viability decrease (inhibition) [8] -34.2%

COP(=S)(OC)Oc1ccc(S(=O)(=O)N(C)C)cc1
-0.5%: nuclear beta-catenin stimulation ([1]; stimulation, at 2 µM)
inactive: nuclear beta-catenin stimulation ([1]; at 10 µM) -1.9% | insulin secretion stimulation [2] 0.3% | viability decrease [3] -11.8% | tube area decrease [4] -6.5% | GLP1 secretion stimulation [5] -1.2% | inhibition of viability [6] 4.9% | viability decrease (inhibition) [7] 6.4% | viability decrease (inhibition) [8] 0%

C1CN(P2(N3CC3)=NP(N3CC3)(N3CC3)=NP(N3CC3)(N3CC3)=N2)CCO1 (centres undefined)
inactive: nuclear beta-catenin stimulation ([1]; at 10 µM) -0.2% | insulin secretion stimulation [2] 2.5% | viability decrease [3] 8.1% | GLP1 secretion stimulation [5] -5.1% | inhibition of viability [6] 30.4% | viability decrease (inhibition) [8] 5.5%
0.7%: nuclear beta-catenin stimulation ([1]; stimulation, at 2 µM)
active: tube area decrease [4] 86.7% | viability decrease (inhibition) [7] 17.7%

COCC(=O)N(c1c(C)cccc1C)C(C)C(=O)OC (centres undefined)
inactive: nuclear beta-catenin stimulation ([1]; at 10 µM) 0.1% | insulin secretion stimulation [2] -1.7% | viability decrease [3] -0.7% | tube area decrease [4] -6.8% | GLP1 secretion stimulation [5] 1.9% | inhibition of viability [6] -27% | viability decrease (inhibition) [7] 1.1% | viability decrease (inhibition) [8] 8.85%
0.5%: nuclear beta-catenin stimulation ([1]; stimulation, at 2 µM)

O=C(NC(O)C(Cl)(Cl)Cl)NC(O)C(Cl)(Cl)Cl (centres undefined)
inactive: nuclear beta-catenin stimulation ([1]; at 10 µM) 0.9% | insulin secretion stimulation [2] 9.2% | viability decrease [3] -2.2% | tube area decrease [4] 1.1% | GLP1 secretion stimulation [5] 0.1% | inhibition of viability [6] 7.9% | viability decrease (inhibition) [7] -28.2% | viability decrease (inhibition) [8] -0.1%
-2.1%: nuclear beta-catenin stimulation ([1]; stimulation, at 2 µM)

CCC(CC)(CNC(=O)CCCO)c1cccc(OC)c1
-0.7%: nuclear beta-catenin stimulation ([1]; stimulation, at 2 µM)
inactive: nuclear beta-catenin stimulation ([1]; at 10 µM) -1.1% | insulin secretion stimulation [2] 0.4% | viability decrease [3] -15.7% | tube area decrease [4] 11.5% | GLP1 secretion stimulation [5] -1.4% | inhibition of viability [6] -6.33% | viability decrease (inhibition) [7] -5.8% | viability decrease (inhibition) [8] -6.4%

CCC1(c2ccccc2)C(=O)N(COC)C(=O)N(COC)C1=O
0.4%: nuclear beta-catenin stimulation ([1]; stimulation, at 2 µM)
inactive: nuclear beta-catenin stimulation ([1]; at 10 µM) 0.6% | insulin secretion stimulation [2] 0.35% | tube area decrease [4] 4% | GLP1 secretion stimulation [5] 1.4%
active: viability decrease [3] 83.5% | inhibition of viability [6] 96.3% | viability decrease (inhibition) [7] 89.5% | viability decrease (inhibition) [8] 62.9%

CCCCCCCCCCCCNCCNCCNCC(=O)O
1.1%: nuclear beta-catenin stimulation ([1]; stimulation, at 2 µM)
active: nuclear beta-catenin stimulation ([1]; at 10 µM) 92.8% | viability decrease [3] 98.8% | tube area decrease [4] 74.7% | inhibition of viability [6] 99.3% | viability decrease (inhibition) [7] 100% | viability decrease (inhibition) [8] 101%
inactive: insulin secretion stimulation [2] -0.3% | GLP1 secretion stimulation [5] 2.6%

CCOC(=O)NC(C)(C)Cc1ccc(Cl)cc1
-2.9%: nuclear beta-catenin stimulation ([1]; stimulation, at 2 µM)
inactive: nuclear beta-catenin stimulation ([1]; at 10 µM) 7.3% | insulin secretion stimulation [2] 2.1% | viability decrease [3] 13.6% | GLP1 secretion stimulation [5] -1.8% | viability decrease (inhibition) [7] 31.1% | viability decrease (inhibition) [8] 3.85%
active: tube area decrease [4] 65.4% | inhibition of viability [6] 61.4%

CC(C)(C)NCC(O)c1cc(Cl)c(N)c(C(F)(F)F)c1 (centres undefined)
1%: nuclear beta-catenin stimulation ([1]; stimulation, at 2 µM)
inactive: nuclear beta-catenin stimulation ([1]; at 10 µM) 0.4% | insulin secretion stimulation [2] -1.6% | viability decrease [3] -16.8% | tube area decrease [4] -0.3% | GLP1 secretion stimulation [5] -2.3% | inhibition of viability [6] 10.6% | viability decrease (inhibition) [7] 5.9% | viability decrease (inhibition) [8] -1.7%

CCOC(=O)C(c1c(O)c2ccccc2oc1=O)c1c(O)c2ccccc2oc1=O
-0.6%: nuclear beta-catenin stimulation ([1]; stimulation, at 2 µM)
inactive: nuclear beta-catenin stimulation ([1]; at 10 µM) -0.3% | insulin secretion stimulation [2] -0.8% | viability decrease [3] 13% | tube area decrease [4] -8.4% | GLP1 secretion stimulation [5] -0.8% | inhibition of viability [6] 5.5% | viability decrease (inhibition) [7] -18.7% | viability decrease (inhibition) [8] 3.4%

NCC(O)c1ccc(O)cc1 (centres undefined)
55.6%: inhibition of aggregation [13]
2: inclusion score [15]
1.11: score [10]
-6.97: rescue above control [11]
0.97: aggregation suppression score [16] | normalised cell number ([23]; measured here: mesenchymal TEM4-18 mCherry cell survival)
-13.3%: glutamate uptake change [14]
96% and 67.9%: viability [19]
inactive: period change [17] -0.025 h | survival [18] 5.08 | parasite load remaining [19] 79.5% and 84.6% | inhibition [20] -4% | fluorescence ratio (interference) [21] 1 | nuclear beta-catenin stimulation ([1]; at 10 µM) -0.4% | insulin secretion stimulation [2] -2.1% | viability decrease [3] -4.35% | tube area decrease [4] -17.5% | GLP1 secretion stimulation [5] 1.6% | inhibition of viability [6] -5% | viability decrease (inhibition) [7] 18.2% | viability decrease (inhibition) [8] 1.65% | inhibition [22] 8.94% | red/green cell ratio (normalised) ([23]; actives lie on both sides) 1 | remaining activity [24] 96.2% | activity remaining [25] 125% | outcome [26] | z-score ([27]; MELAS cybrid survival, CellTiter-Glo 48 h, stronger effect = higher value) -0.301 and 0.485 | remaining NAD [28] 10 nM | luciferase signal [29] 80 AU | z-score [30] 0.63 and -0.045
0.98: normalised cell number ([23]; measured here: epithelial PC-3E GFP cell survival)
0.8%: nuclear beta-catenin stimulation ([1]; stimulation, at 2 µM)
-11.8%: inhibition [9]
-0.195 and -0.00807: z-score ([27]; Rieske KO mouse fibroblast survival, CellTiter-Glo 72 h)
0.99: cytochrome c release ratio [12]
